Laboratory results: PubChem BioAssay (NCATS)
Inconclusive results are not listed. Unmarked numbers belong to inactive results. The source made the active and inactive calls. The call rests on the fitted dose curve.

test: Cytotoxicity counterscreen for inhibitors of SARS-CoV-2 cell entry (AID 1645845); settings: cell viability (SARS-CoV-2 entry assay cells); series mostly up to 57.1 µM; activity change, negative = cytotoxicity: at the top concentration; further: nearly all actives have a fitted effect of over 50% in size
Source text: Assay Provider: Wei Zheng, Ph.D.
National Center for Advancing Translational Sciences, National Institute of Health, Rockville, MD.
SARS-CoV-2 spike protein, within the viral envelope, mediates viral attachment and infection of host cells. The SARS-CoV-2 spike protein specifically binds to the host receptor ACE2 (Angiotensin-converting enzyme 2). This interaction promotes endocytosis of the viral particle, additional events lead to viral-host cell membrane fusion and release of the viral contents, allowing viral replication.
While SARS-CoV-2 requires BSL-3 facilities for live virus work, pseudo-typed partices (PP) that incorporate SARS-CoV-2 spike proteins without replication elements could facilitate studies on viral entry mechanisms in a BSL-2 setting. This PP cell entry assay could also enable screening of small molecule compound libraries in BSL-2 setting to identify inhibitors of SARS-CoV-2 cell entry. To eliminate false positive compounds, ATP content cytotoxicity assay was screened in the same cell line.
SEQUENCE No. (e.g., 1, 2, 3, etc.); […] (e.g., Cells, Incubation, Reagent, etc.); VALUE and DESCRIPTION.
1. Cells. Seed 1500 HEK293-ACE2 cells (Expi293F with stable expression of human ACE2) in 2 uL/well media (DMEM, 10% FBS, 1x L-glutamine, 1x Pen/Strep, 1 ug/ml puromycin) in white 1536-well assay plates (Greiner #782073).
2. Incubation. Incubate at 37 C with 5% CO2 overnight (~16 h).
3. Compounds. Dispense 23 nL/well compounds in DMSO via pin transfer.
4. Incubation. Incubate for 1 h at 37C 5% CO2.
5. Reagent. Dispense 2 uL/well of media (DMEM, 10% FBS, 1x L-glutamine, 1x Pen/Strep, 1 ug/ml puromycin).
6. Incubation. Incubate at for 48h at 37C 5% CO2
7. Reagent. Dispense 4 uL/well of ATPLite 1step luminescence assay reagent (PerkinElmer #6016739).
8. Incubation. Incubate for 15 min at room temperature.
9. Detection. Read luminescence signal (Viewlux plate reader, PerkinElmer). Data was normalized with wells containing cells as 100%, and wells without cells (media only control) as 0%.
On the % scale 0 is the no-effect control and ±100 the full control effect; potency means the concentration at half of the fitted maximal effect.

| Structure (SMILES) | activity change, negative = cytotoxicity | outcome | Potency |
| --- | --- | --- | --- |
| Cc1ccc(S(=O)(=O)N[C@@H](Cc2ccccc2)C(=O)CCl)cc1 | -19.5% |  |  |
| COc1ccc(COc2cc3oc(=O)c4cc(C(C)O)ccc4c3cc2OC)cc1 (stereo not given) | -2.23% |  |  |
| CC1COC2(CCN(c3nc(=O)c4cc(C(F)(F)F)cc([N+](=O)[O-])c4s3)CC2)O1 (stereo not given) |  | inactive |  |
| O=C(O)CCCc1c[nH]c2ccccc12 | -9.74% |  |  |
| O=C1NC(=O)/C(=C/c2ccc(-c3ccc(F)cc3O)o2)S1 | -5.64% |  |  |
| CO/N=C(\C(=O)N[C@@H]1C(=O)N2C(C(=O)O)=C(COC(C)=O)CS[C@H]12)c1csc(N)n1 | 0.271% |  |  |
| CC[C@@]1(O)C[C@H](O[C@H]2C[C@H](N(C)C)[C@H](O[C@H]3C[C@H](O)[C@H](O[C@H]4CCC(=O)[C@H](C)O4)[C@H](C)O3)[C@H](C)O2)c2c(cc3c(c2O)C(=O)c2c(O)cccc2C3=O)[C@@H]1C(=O)OC |  | inactive |  |
| C[C@@H]1COC(Nc2ccc3ncnc(Nc4ccc(OCc5nccs5)c(Cl)c4)c3c2)=N1 |  |  | 31.6 µM (active) |
| CCNCc1nc2c(N)nc3ccccc3c2n1CC(C)(C)O |  | inactive |  |
| CC(=O)O[C@H]1CC2(C)[C@@H](C[C@@H](O)[C@H]3[C@@]4(C)CC[C@@H](O)[C@@H](C)[C@@H]4CC[C@@]32C)C1=C(CCC=C(C)C)C(=O)O (stereo not given in full) | 4.57% |  |  |
| CC(C)=CCN1CC[C@]2(C)c3cc(O)ccc3C[C@H]1[C@H]2C |  | inactive [at 114 µM] |  |
| CCOc1ccccc1N=Nc1c(C)[nH]n(-c2nc(-c3ccccc3)cs2)c1=O |  | inactive |  |
| CNc1nc(C)nc(N[C@H]2CCC[C@@H](C(=O)NCc3ccc(C#N)cc3C(F)(F)F)C2)n1 |  | inactive |  |
| COc1cc(-c2nn(C3CCC(N4CCN(C(C)=O)CC4)CC3)c3ncnc(N)c23)ccc1NC(=O)c1cc2ccccc2n1C (stereo not given) | 4.13% |  |  |
| CS(=O)(=O)c1ccc(-c2cnc(N)c(C(=O)Nc3ccccc3)n2)cc1 |  | inactive |  |
| C[C@H](O)[C@@H]1C(=O)N2C(C(=O)O)=C(S[C@@H]3CN[C@H](CNS(N)(=O)=O)C3)[C@@H](C)[C@@H]12 | 2.5% |  |  |
| COc1cc2c(Nc3ccc(NC(=O)c4ccccc4)cc3)ncnc2cc1OCCCN1CCOCC1 |  |  | 31.6 µM (active) |
| COc1cccc([C@@H](C)NCCCc2ccccc2Cl)c1 | -15.1% |  |  |
| CC(C)(C)OC(=O)CN(Cc1ccc(Cl)cc1)Cc1ccc([N+](=O)[O-])s1 | -15.6% |  |  |
| Cn1cnc2c(F)c(Nc3ccc(Br)cc3F)c(C(=O)NOCCO)cc21 | -14.6% |  |  |

| Structure (SMILES) | activity change, negative = cytotoxicity | outcome | Potency |
| --- | --- | --- | --- |
| CCCn1c(=O)c2[nH]c(-c3cnn(Cc4cccc(C(F)(F)F)c4)c3)nc2n(CC)c1=O |  | inactive |  |
| CNC(=O)c1ccccc1Nc1nc(Nc2ccc(N3CCOCC3)cc2OC)ncc1Cl | -27.3% |  |  |
| COc1ccc(-n2c(C)c([N+](=O)[O-])c3ccc(O)cc32)cc1 | -19.8% |  |  |
| Cc1c(F)cc(C(=O)NC2CC2)cc1-c1ccc(C(=O)NCC(C)(C)C)cn1 |  | inactive |  |
| N#Cc1cc(NC(=O)Nc2nnc(-c3ccncc3)s2)ccc1-c1cn[nH]c1 |  | inactive |  |
| CC1(C)Cc2c(sc(NC(=S)NC(=O)c3ccccc3)c2C(=O)O)CO1 | 3.22% |  |  |
| CC(C)(CO)[C@@H](O)C(=O)NCCC(=O)O | 1.67% |  |  |
| CC(=O)OCC(=O)[C@@]12OC(C)(C)O[C@@H]1C[C@H]1[C@@H]3C[C@H](F)C4=CC(=O)C=C[C@]4(C)[C@@]3(F)[C@@H](O)C[C@@]12C |  |  | inactive |
| C[C@H](O)[C@H](O)[C@H]1CNc2nc(N)[nH]c(=O)c2N1 | 2.89% |  |  |
| Cc1ccc(/C=N/NC(=O)c2ccccc2Oc2ccccc2)o1 |  | inactive |  |
| CCc1nc(-c2cccc(C)c2)c(-c2ccnc(NC(=O)c3ccccc3)c2)s1 | -8.68% |  |  |
| Cc1onc(-c2ccccc2)c1C(=O)N[C@@H]1C(=O)N2[C@@H]1SC(C)(C)[C@@H]2C(=O)O | 0.683% |  |  |
| CC1(C)CCC(CN2CCN(c3ccc(C(=O)NS(=O)(=O)c4ccc(NCC5CCOCC5)c([N+](=O)[O-])c4)c(Oc4cnc5[nH]ccc5c4)c3)CC2)=C(c2ccc(Cl)cc2)C1 |  |  | inactive |
| Nc1nc(N)c2nc(-c3cccc(O)c3)c(-c3cccc(O)c3)nc2n1 | -12.1% |  |  |
| COc1cc2ncnc(Nc3cccc(Br)c3)c2cc1OC |  | inactive |  |
| COc1cc2ncn(-c3cc(OCc4ccccc4S(C)(=O)=O)c(C#N)s3)c2cc1OC | -1.72% |  |  |
| O=C(CC12CC3CC(CC(C3)C1)C2)Nc1cccc2nc(NCCNCCO)ccc12 | -13.6% |  |  |
| NS(=O)(=O)c1ccc(Nc2nc(OCC3CCCCC3)c3[nH]cnc3n2)cc1 |  | inactive |  |
| CCCCOc1nc(N)c2c(n1)N(Cc1cccc(CN3CCCC3)c1)CC(=O)N2 |  | inactive |  |
| Cc1noc(-c2ccc(CSCCC(=O)O)cc2)c1NC(=O)OC(C)c1ccccc1Cl (stereo not given) |  | inactive |  |
